# This is part of a sample that, as a whole, favours compounds with a hit. Of some 83,000 tested, about 20% had one in any assay.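 Method: cells in 96-well plates; compound added at one concentration; 48 h incubation; percent growth measured; values under 10 scored active.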 A number with no mark means an inactive call. The source made the active and inactive calls.
# System: M14 melanoma
# Assay: NCI-60 one-dose screen, 48 h (100 = growth as untreated, 0 = no growth, -100 = all killed)
# Details: 10 µM unless noted
row,Structure (SMILES),growth
1,Cc1ccc(C(=O)Nc2ccc(CN3CCN(C)CC3)c(C(F)(F)F)c2)cc1C#Cc1cnc(N)c2ccc(F)cc12,-83.1% (active)
2,CCOC(=O)CNS(=O)(=O)CC(=O)c1ccccc1,93.4%
3,O=C(Nc1cccc(Cn2c(=O)[nH]c3ccc(Oc4ncccn4)cc3c2=O)c1)c1ccc(Cl)cc1,57.8%
4,O=C(Nc1cccc(Cn2c(=O)[nH]c3ccc(Oc4ncccn4)cc3c2=O)c1)c1cc(Cl)cc(Cl)c1,73%
5,C=C1CCC2C3(C)COC(c4ccccc4)OC3CCC2(C)C1C/C=C1/C(=O)OCC1O (stereo unspecified),80.6%
6,CC(C)(C)OC(=O)N1C/C(=C\c2ccccc2)C(=O)/C(=C/c2ccccc2)C1,98.3%
7,O=C(Nc1cccc(Cn2c(=O)[nH]c3ccc(Oc4ncccn4)cc3c2=O)c1)c1cccc(F)c1,78.6%
8,CCCCCC(=C/c1ccccc1)/C=N/N=C(N)N,-64.5% (active)
9,COc1cc2oc(-c3ccc(NC(=O)c4ccccc4)cc3)cc(=O)c2c(OC)c1OC,92.8%
10,N#Cc1c(N)nc(Nc2nc3ccccc3[nH]2)nc1-c1ccc(Cl)cc1,103%
11,Cc1ccc(C(=O)NN)cc1,113%
12,C/C=C(/C)C(=O)OC1C=C(CO)C(=O)C(OC(=O)/C(C)=C\C)C1C(C)C (stereo unspecified),-84.7% (active)
13,Cc1ncc(C(=O)Nc2ccc(CN3CCN(C)CC3)c(C(F)(F)F)c2)cc1C#Cc1cnc(NC2CC2)c2ncccc12,-89.8% (active)
14,CC(=O)N(N=O)c1ccc([N+](=O)[O-])cc1Cl,64.6%
15,O=C(NCCCl)Nc1nccnc1OCc1ccc(F)cc1,95.3%
16,COc1cc2c(c(OC)c1OC)C(=O)CC(c1cccc(C(=O)Nc3cccc(Br)c3)c1)O2 (stereo unspecified),73.1%

# Source: PubChem BioAssay (NCI)
